# According to PubChem BioAssay AID504558 (Broad Institute, 2011):
# About 2,400 (0.69%) of roughly 350,000 compounds were called active. The list comes from a sample in which actives are over-represented; it also holds similar structures and randomly drawn compounds. Values without a mark were called inactive. Rule as the data show it: active = inhibition above about 41%; inconclusive = no clear call, values can overlap the other calls; inactive = below that.
# Experiment: EBV LMP1-driven NF-kappaB luciferase reporter inhibitors, primary screen, cell-based, luminescence, single point (AID 504558);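 also: 0% = neutral control wells and 100% = reference inhibitor control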
# Conditions: LMP1-induced NF-kappaB luciferase reporter cells, at 12.5 µM, stronger effect = higher value
row,Structure (SMILES),inhibition
1,Oc1c(Cl)cc(Cl)c(Cl)c1Cc1c(O)c(Cl)cc(Cl)c1Cl,52.3% (active)
2,CN(C)C(CNC(=O)c1cc(Br)c(Br)s1)c1ccco1 (configuration not stated),-1.49%
3,C=CCN1CCN(c2ccncc2S(=O)(=O)N2CCN(C)CC2)CC1,-2.07%
4,O=C(NCc1ccccc1CN1CCCC1)C1CCN(S(=O)(=O)c2ccc(Cl)cc2)CC1,-3.5%
5,Cc1ccc(S(=O)(=O)N(CCc2ccccc2)c2ccc3c(c2)C2CC3CCN2C(=O)OCc2ccccc2)cc1 (configuration not stated),-3.7%
6,CCN(CC)c1ccc(/C=N/NC(=O)c2cnccn2)c(O)c1,66.9% (active)
7,CCOc1cc2ccccc2cc1C(=O)Nc1ccccn1,-13.7%
8,Fc1ccc2[nH]c3c(N4CCSCC4)ncnc3c2c1,53.7% (active)
9,COc1ccc(C(=O)/C=C/Nc2ccccn2)cc1,67% (active)
10,O=C(COc1ccc(S(=O)(=O)N2CCCC2)cc1[N+](=O)[O-])N1CCCCC1,-1.43%
11,O=C(C1=C[C@H](c2coc3ccccc3c2=O)C[C@H](OCc2ccc(CO)cc2)O1)N1CCN(Cc2ccccc2)CC1,72.5% (active)
12,Cc1ccc(C(=O)Nc2sc(Cc3ccc4c(c3)OCO4)c(C)c2C(N)=O)cc1,81% (active)
13,CCN(CC)C(=O)C1=C(C)N(Cc2ccccc2)C(=O)C(CC(=O)NC(c2ccccc2)c2ccccc2)C1 (configuration not stated),2.92%
14,CCOC(=O)c1cc(-c2sc(NC(=O)c3ccccc3)nc2C)n(Cc2ccccc2)n1,12.1%
15,C[C@H](CO)N1C[C@H](C)[C@H](CN(C)C(=O)Nc2ccc3c(c2)OCO3)Oc2ncc(Br)cc2C1=O,-7.49%
16,O=C(CSc1ccc(-c2ccco2)nn1)NCc1ccc2c(c1)OCO2,-3.64%
17,CCN(CC)C(=O)C1=C(C)N(Cc2ccc(OC)cc2)C(=O)C(CC(=O)NCc2ccco2)C1 (configuration not stated),-5.75%
18,Cn1ncc([N+](=O)[O-])c1C(=O)Nc1cc(Cl)ccc1Cl,1.05%
19,O=C1c2ccccc2-c2ccccc2NC1O (configuration not stated),5.68%

row,Structure (SMILES),inhibition
1,CCCNC(=O)C1CC(=O)N(c2ccc(OCc3ccccc3)cc2)C1 (configuration not stated),-15.7%
2,CN(C)CCCN(C(=O)c1ccc(S(=O)(=O)N2CCCc3ccccc32)cc1)c1nc2ccc(F)cc2s1,-4.71%
3,Cc1ccc(-c2cc(N)on2)cc1,-11.1%
4,O=C(NCc1nnnn1-c1ccc(Cl)cc1)c1ccc2c(c1)OCO2,-8.64%
5,COc1cccc(/C=N/NC(=O)c2[nH]nc3c2CCc2ccccc2-3)c1O,69.4% (active)
6,O=C(O)C1=C(C(=O)O)C2CCC1C2,-22.4%
7,Cc1c(Cl)cnc(NC(=O)COC(=O)C2CCCC2)c1Cl,-6.23%
8,COc1ccc(C(=O)OCC(=O)c2cc(C)n(CC3CCCO3)c2C)cc1[N+](=O)[O-] (configuration not stated),12.7%
9,Cc1ccc(-c2ccc(CN3C(C)C(=O)N(Cc4cn(CCC5OCCCO5)nn4)CCS3(=O)=O)cc2)cc1 (configuration not stated),3.6%
10,C(=N\Nc1ccc2ccccc2n1)/c1ccc2c(c1)OCO2,43.9% (active)
11,CC(C)=CCc1c(O)c(CC=C(C)C)c2occ(-c3ccc(O)cc3)c(=O)c2c1O,-4.63%
12,CC(C)OCC(O)CN1CCN(C(c2ccccc2)c2ccccc2)CC1 (configuration not stated),-3.08%
13,CCc1nnc(NC(=O)c2cc(S(=O)(=O)N3CCN(CC)CC3)ccc2Cl)s1,68.4% (active)
14,Cc1cc2cc3n(c2nn1)N=C(Cl)CC3,3.98%
15,CNS(=O)(=O)c1ccc2c(c1)[nH]c(=S)n2C,8.35%
16,O=c1[nH]c2ccccc2n1C1CCN(CCOc2ccccc2)CC1,5.46%
17,C[C@H]1CN([C@@H](C)CO)S(=O)(=O)c2ccc(-c3cccc(F)c3)cc2O[C@@H]1CN(C)C,-3.16%
18,CN(C)/C=C1\C=C(c2ccccc2)OC1=O,-8.13%
19,Nc1nc(SCc2ccc([N+](=O)[O-])cc2)c2ncn(C3OC(CO)C(O)C3O)c2n1 (configuration not stated),-5.79%

row,Structure (SMILES),inhibition
1,N#Cc1ccc(OCC(=O)Nc2nc(-c3ccccn3)cs2)cc1,23.6%
2,CSc1cc(C)[nH]c(=O)n1,-0.805%
3,CSc1ncnc2c1ncn2CCCNCC1CCCCC1,3.66%
4,Cc1ccccc1OS(=O)(=O)c1cccc([N+](=O)[O-])c1,0.335%
5,CC1=C(C(=O)N(C)C)CC(CC(=O)NCCN2CCOCC2)C(=O)N1Cc1ccccc1 (configuration not stated),-6.42%
6,O=S1(=O)CCN(Cc2ccccc2)CC1,0.572%
7,C[C@@H]1CN([C@H](C)CO)S(=O)(=O)c2ccc(C#C[C@@H](C)O)cc2O[C@@H]1CN(C)Cc1ccc(-c2ccccc2)cc1,-5.47%
8,CC(=O)Nc1c(-c2ccc(C)cc2)nc2ccc(Cl)cn12,6.02%
9,CCOc1cc(/C=N/NC(=O)c2ccncc2)cc(Br)c1O,-1.49%
10,NC(N)=Nc1nc(-c2ccccc2)c2cc(Cl)ccc2n1,-32.8%
11,CC(=O)c1ccc(Oc2cc(C)nc(-n3nc(C)cc3C)n2)cc1,89.4% (active)
12,C[C@H]1CN([C@@H](C)CO)C(=O)CCCn2cc(nn2)CO[C@@H]1CN(C)S(=O)(=O)c1ccc(-c2ccccc2)cc1,1.8%
13,C[C@H]1CN([C@@H](C)CO)C(=O)c2cc(-c3cccc(F)c3)cnc2O[C@@H]1CN(C)S(C)(=O)=O,5.8%
14,Nc1nnn(CC(=O)N/N=C/c2ccc(O)cc2)n1,-8.43%
15,COc1ccc(CN2C[C@H]3CON(C)[C@H]3C[C@H]2c2ccc(-c3cccc(F)c3)cc2)cc1,6.65%
16,CSc1nc(-c2ccccc2)nc(C(Cl)Cl)n1,85.7% (active)
17,CS(=O)(=O)N1CCN(C(=O)c2cc3ccccc3oc2=O)CC1,9.53%
18,Oc1c(CN2CCCC2)cc(COCc2ccccc2)c2cccnc12,69% (active)
19,Cc1ccc2nc(-c3ccc(Br)cc3)cn2c1,63.8% (active)
